# Source: PubChem BioAssay
# Several values for one entry are separate records, joined by “and”; a condition that tells them apart may be missing. Equal entries are not always repeated. Activity calls are given as the source filed them. Rule as the data show it, unless noted: active = inhibition above about 80%; inactive = the rest.
# Tests used:
# [1] = growth inhibition, single agents and combos, CRL2098, cell-based, BGB or cisplatin IC20 combos, synergistic combos for chromothripsis tumors (AID 1671454); details: CRL2098 osteosarcoma cells, drug combinations, stronger effect = higher value;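 also: cells exposed for 96 h before readout; 0% = vehicle DMSO and 100% = killing by high DMSO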
# [2] = growth inhibition, single agents and combos, HD-MB03, cell-based, BGB or cisplatin IC20 combos, synergistic combos for chromothripsis tumors (AID 1671455; in the data active = inhibition above about 83%;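 also: 0% = vehicle DMSO and 100% = high DMSO as cytotoxic control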); details: HD-MB03 medulloblastoma cells, stronger effect = higher value
# [3] = growth inhibition, single agents and combos, UWB1.289, cell-based, BGB or cisplatin combos, synergistic combos for chromothripsis tumors (AID 1671456); details: UWB1.289 ovarian carcinoma cells, stronger effect = higher value;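 also: cells exposed to compound for four days; 0% = vehicle DMSO and 100% = killing by high DMSO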
# [4] = growth inhibition, single agents and combos, LFS_MB_2R, cell-based, cisplatin combos, synergistic combos for chromothripsis tumors (AID 1671457); details: LFS_MB_2R medulloblastoma cells, stronger effect = higher value;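 also: cells exposed to compound for four days before readout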
# [5] = growth inhibition, MDA-MB-436, cell-based, BGB or cisplatin combos, synergistic combos for chromothripsis tumors (AID 1671458; call rule not given here;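 also: cells exposed for 96 hours; 0% = vehicle DMSO and 100% = killing by high DMSO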); details: MDA-MB-436 breast carcinoma growth inhibition, drug combinations, stronger effect = higher value
# [6] = UWB1.289_BRCA1 ovarian cancer growth, cell-based, BGB or cisplatin combinations (AID 1671459); details: UWB1.289 BRCA1 ovarian carcinoma, drug combinations, stronger effect = higher value
# [7] = drug combination toxicity in non-malignant astrocytes – cell-based, BGB or cisplatin IC20 combos, cytotoxicity control for chromothriptic childhood tumor combination screen (AID 1671460); details: Human astrocytes, viability inhibition, drug combinations, at 0.5 µM, stronger effect = higher value;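 also: cells exposed to compounds for 96 hours before viability readout; 0% = vehicle and 100% = killing control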
# [8] = BT084 cell growth, single and combined drugs, ICGC_MB145, cisplatin and BGB IC40 combos (AID 1671461); details: BT084 medulloblastoma cells, drug combinations, stronger effect = higher value;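 also: cells exposed to drugs for 96 hours; 0% = vehicle DMSO and 100% = high DMSO full killing control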
# [9] = RCMB18 cell growth, single agent and combined, cisplatin and BGB IC40 combos (AID 1671462); details: RCMB18 medulloblastoma cells, stronger effect = higher value;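 also: cells exposed to compound for four days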
# [10] = CRL1545 cell growth, single agent and combined, cisplatin and BGB IC20 combos (AID 1671464); details: CRL1545 osteosarcoma cells, stronger effect = higher value;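 also: cells exposed to compound for 96 hours before readout; 0% = vehicle DMSO and 100% = high DMSO killing control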
# [11] = growth inhibition, single agent or in combination, cell-based, chromothripsis tumors, cisplatin or BGB combos (AID 1671449); details: LFS_MB_P medulloblastoma cells;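 also: cells exposed for 96 hours; 0% = vehicle DMSO and 100% = killing by high DMSO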
# [12] = growth inhibition, single agent and combos, cell-based, chromothripsis tumors, cisplatin or BGB combos (AID 1671450); details: HDN33 neuroblastoma cells, stronger effect = higher value;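 also: cells exposed to compound for four days; 0% = vehicle DMSO and 100% = cell killing by high DMSO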
# [13] = growth inhibition, single agents and combos, ICB984, cell-based, cisplatin or BGB combos, synergistic combos for chromothripsis tumors (AID 1671451; call rule not given here;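 also: cells exposed for 96 hours before readout; 0% = vehicle DMSO and 100% = killing by high DMSO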); details: ICB984 medulloblastoma cells, drug combinations, stronger effect = higher value
# [14] = growth inhibition, single agents and combos, LFS_MB_1R, cell-based, cisplatin or BGB combos, synergistic combos for chromothripsis tumors (AID 1671452); details: LFS_MB_1R medulloblastoma cells, stronger effect = higher value;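 also: cells exposed for 96 hours before readout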
# [15] = growth inhibition, single agents and combos, HTB85, cell-based, BGB or cisplatin IC20 combos, synergistic combos for chromothripsis tumors (AID 1671453); details: HTB85 osteosarcoma cells, drug combinations, stronger effect = higher value;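 also: cells exposed for 96 hours before readout; 0% = vehicle DMSO and 100% = high DMSO killing control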
# [16] = measured here: combination with BGB at IC20, at 0.5 µM
# [17] = measured here: combination with cisplatin at IC20, at 0.5 µM
# [18] = measured here: combo with BGB at IC20, at 0.5 µM
# [19] = measured here: combo with cisplatin at IC20, at 0.5 µM
# [20] = measured here: inhibition with BGB combination, at 0.05 µM
# [21] = measured here: inhibition with cisplatin combination, at 0.05 µM
# [22] = measured here: combination with cisplatin, at 0.5 µM
# [23] = measured here: combination with cisplatin, at 5 µM
# [24] = measured here: BGB combination, at 0.5 µM
# [25] = measured here: BGB combination, at 5 µM
# [26] = measured here: cisplatin combination, at 0.5 µM
# [27] = measured here: cisplatin combination, at 5 µM
# [28] = BGB combination, concentration series, at 5 µM
# [29] = cisplatin combination, concentration series, at 5 µM
# [30] = measured here: combo with BGB IC20
# [31] = measured here: combo with cisplatin IC20
# [32] = cisplatin combination, at 0.5 µM
# [33] = measured here: BGB IC40 combination 0.05 uM, at 0.05 µM
# [34] = measured here: BGB IC40 combination, at 0.05 µM
# [35] = measured here: with BGB IC20 combination, at 0.5 µM
# [36] = measured here: with cisplatin IC20 combination, at 0.5 µM
# [37] = measured here: combination with BGB IC40, at 0.05 µM
structure (smiles),measurement,setting,value
CCCCCCCCCC(=O)N[C@@H](Cc1c[nH]c2ccccc12)C(=O)N[C@@H](CC(N)=O)C(=O)N[C@@H](CC(=O)O)C(=O)NC1C(=O)NCC(=O)N[C@@H](CCCN)C(=O)N[C@@H](CC(=O)O)C(=O)N[C@H](C)C(=O)N[C@@H](CC(=O)O)C(=O)NCC(=O)N[C@H](CO)C(=O)N[C@@H](C(C)CC(=O)O)C(=O)N[C@@H](CC(=O)c2ccccc2N)C(=O)OC1C (stereo partly specified),inhibition,[1]; at 0.5 µM,-34.4% (inactive) and -31.7% (inactive)
same,inhibition,[1]; [16],-39.7% and -27.2%
same,inhibition,[1]; [17],-14% and -62.4%
same,inhibition,[2]; at 0.5 µM,-9.94% (inactive) and -8.88% (inactive)
same,inhibition,[2]; [18],-6.42% and -16.2%
same,inhibition,[2]; [19],-14.7% and -5.25%
same,inhibition,[3]; at 0.5 µM,10.2% (inactive) and 12.2% (inactive)
same,inhibition,[3]; [20],-9.69% and -2.7%
same,inhibition,[3]; [21],-15.8% and -25.8%
same,inhibition,[4]; at 0.5 µM,-23.5% (inactive) and -6.81% (inactive)
same,inhibition,[4]; [22],-31.3% and -1.96%
same,inhibition,[4]; [23],-80.2% and 9.2%
same,inhibition,[5]; at 0.5 µM,-16.9% (inactive) and 1.2% (inactive)
same,inhibition,[5]; [24],-8.45% and 11.2%
same,inhibition,[5]; [25],-21.2% and 5.73%
same,inhibition,[5]; [26],-33.4% and -3.35%
same,inhibition,[5]; [27],-35% and -1.3%
same,inhibition,[6]; [28],0.446% and -9.8%
same,inhibition,[6]; at 0.5 µM,-0.18% (inactive) and -1.59% (inactive)
same,inhibition,[6]; [29],29.6% and 3.48%
same,inhibition,[7],-6.51% (inactive) and -21.5% (inactive)
same,inhibition,[7]; [30],-8.41% and -24.6%
same,inhibition,[7]; [31],-7.76% and -27.2%
same,inhibition,[8]; at 0.5 µM,-50.8% (inactive) and -0.72% (inactive)
same,inhibition,[8]; [32],-32.6% and -11.3%
same,inhibition,"[8]; cisplatin combination, at 5 µM",-30.3% and -7.6%
same,inhibition,[8]; [33],-7.72% and 14.6%
same,inhibition,"[8]; single agent, at 5 µM",-22.5% and -17.6%
same,inhibition,[9]; at 0.5 µM,-14.5% (inactive) and -23% (inactive)
same,inhibition,"[9]; cisplatin combo, at 5 µM",-29.9% and -45.9%
same,inhibition,[9]; [34],-12.3% and 4.76%
same,inhibition,[9]; [22],-0.362% and -63.9%
same,inhibition,"[9]; single agent, at 5 µM",-26.6% and -8.51%
same,inhibition,[10]; at 0.5 µM,12.4% (inactive) and 0.47% (inactive)
same,inhibition,[10]; [35],12.1% and 6.43%
same,inhibition,[10]; [36],10.6% and -4.18%
same,inhibition,"[10]; single agent, at 0.05 µM",-15.3% and 8.61%
same,inhibition,"[10]; single agent, at 5 µM",20.8% and -15.6%
Cc1ccc([N+](=O)[O-])cc1S(=O)(=O)N(C)/N=C\c1cnc2ccc(Br)cn12,inhibition,"[11]; at 0.5 µM, stronger effect = higher value",61.9% (inactive)
same,inhibition,"[11]; measured here: combination with BGB IC20, at 0.005 µM",-13.3%
same,inhibition,"[11]; measured here: combination with BGB IC40, at 0.005 µM",-40.2%
same,inhibition,[11]; [37],-31.8%
same,inhibition,"[11]; measured here: combination with cisplatin, at 0.5 µM, stronger effect = higher value",56.3%
same,inhibition,"[11]; measured here: combination with cisplatin, at 5 µM, stronger effect = higher value",118%
same,inhibition,"[12]; BGB combo, at 5 µM",99.2%
same,inhibition,[12]; at 0.5 µM,94.3% (active)
same,inhibition,"[12]; cisplatin combo, at 5 µM",99.5%
same,inhibition,[12]; [35],94%
same,inhibition,[12]; [36],93.5%
same,inhibition,"[12]; single agent, at 5 µM",99.5%
same,inhibition,"[13]; BGB IC20 combo, at 0.005 µM",97.1%
same,inhibition,"[13]; BGB IC40 combo, at 0.005 µM",95.5%
same,inhibition,"[13]; BGB IC40 combo, at 0.05 µM",97.1%
same,inhibition,[13]; at 0.5 µM,-13.8% (inactive)
same,inhibition,"[13]; cisplatin combo, at 0.05 µM",97%
same,inhibition,"[13]; cisplatin combo, at 0.5 µM",-12.8%
same,inhibition,"[13]; cisplatin combo, at 5 µM",-10.7%
same,inhibition,"[13]; measured here: 5 uM single agent, at 5 µM",-35%
same,inhibition,[14]; at 0.5 µM,97.7% (active)
same,inhibition,[14]; [37],22.2%
same,inhibition,[14]; [22],94.2%
same,inhibition,[14]; [23],99.5%
same,inhibition,[15]; at 0.5 µM,95.7% (active)
same,inhibition,"[15]; measured here: with BGB IC20, at 0.5 µM",97.6%
same,inhibition,"[15]; measured here: with BGB IC20, at 5 µM",99.7%
same,inhibition,"[15]; measured here: with cisplatin IC20, at 0.5 µM",99.5%
same,inhibition,"[15]; measured here: with cisplatin IC20, at 5 µM",99.8%
same,inhibition,"[15]; single agent, at 5 µM",99.8%
same,inhibition,[1]; at 0.5 µM,94.2% (active)
same,inhibition,[1]; [16],89.1%
same,inhibition,[1]; [17],96.8%
same,inhibition,[2]; at 0.5 µM,92.1% (active)
same,inhibition,[2]; [18],88.3%
same,inhibition,[2]; [19],94.9%
same,inhibition,[3]; at 0.5 µM,64.8% (inactive)
same,inhibition,[3]; [20],-16.8%
same,inhibition,[3]; [21],-30.8%
same,inhibition,[4]; at 0.5 µM,89.4% (active)
same,inhibition,[4]; [22],92.7%
same,inhibition,[4]; [23],91.4%
same,inhibition,[5]; at 0.5 µM,79.4% (inactive)
same,inhibition,[5]; [24],72.5%
same,inhibition,[5]; [25],55.5%
same,inhibition,[5]; [26],86.1%
same,inhibition,[5]; [27],74.6%
same,inhibition,[6]; [28],89.5%
same,inhibition,[6]; at 0.5 µM,74.9% (inactive)
same,inhibition,[6]; [29],96.2%
same,inhibition,[7],80.6% (active)
same,inhibition,[7]; [30],72.4%
same,inhibition,[7]; [31],82.6%
same,inhibition,[8]; at 0.5 µM,-3% (inactive)
same,inhibition,[8]; [32],-27.5%
same,inhibition,"[8]; cisplatin combination, at 5 µM",-30.7%
same,inhibition,[8]; [33],-4.87%
same,inhibition,"[8]; single agent, at 5 µM",-15.9%
same,inhibition,[9]; at 0.5 µM,67.8% (inactive)
same,inhibition,"[9]; cisplatin combo, at 5 µM",70%
same,inhibition,[9]; [34],19.8%
same,inhibition,[9]; [22],52.5%
same,inhibition,"[9]; single agent, at 5 µM",76%
same,inhibition,[10]; at 0.5 µM,98% (active)
same,inhibition,[10]; [35],98.1%
same,inhibition,[10]; [36],97.9%
same,inhibition,"[10]; single agent, at 0.05 µM",-77.2%
same,inhibition,"[10]; single agent, at 5 µM",100%
